Test results as given in PubChem BioAssay AID2071 (Sanford-Burnham Center for Chemical Genomics, 2009).
In all, about 280,000 compounds went through this assay and about 1,700 (0.61%) were called active. Rule as the data show it: active = inhibition mostly above about 24% (no sharp cut-off); inactive = mostly below about 32%. For the sample, actives were picked, then their nearest neighbours and some compounds at random.

Assay: NALP1 inflammasome inhibitors in reconstituted yeast, colorimetric, S. cerevisiae, triplicate retest (AID 2071)
Details: S. cerevisiae NALP1/ASC/caspase-1 growth, X-gal OD620, 72 h, stronger effect = higher value

CCCCCCCCCCCCn1ccc(=N)cc1
inhibition (at 10 µM unless noted): 92.4% (active)

O=C(N/N=C/c1c(O)n(C2CC2)c(=S)[nH]c1=O)c1ccccc1
inhibition (at 10 µM unless noted): -16.2% (inactive)

COc1ccc(CNCCc2c[nH]c3ccccc23)cc1OC
inhibition (at 10 µM unless noted): -6% (inactive)

CCN1CCN(Cc2cc(OC)c3c(c2)OCO3)CC1
inhibition (at 10 µM unless noted): -2.2% (inactive)

O=C(Nc1cccc(OC(=O)N2CCCCC2)c1)N1CCOCC1
inhibition (at 10 µM unless noted): -35.9% (inactive)

CN1CCN(C(=O)COc2ccc(C(C)(C)C)cc2Br)CC1
inhibition (at 10 µM unless noted): 8.8% (inactive)

CC(C)(C)c1ccc(OC(=O)N2CCCCC2)cc1
inhibition (at 10 µM unless noted): 41% (active)

Cc1ccc(S(=O)(=O)N(C)c2ccc(C(=O)NCC3(N(C)C)CCCCC3)cc2)cc1
inhibition (at 10 µM unless noted): 9.8% (inactive)

COc1ccc(CNCCc2ccc3c(c2)OCO3)c(OC)c1OC
inhibition (at 10 µM unless noted): 30.6% (inactive)

CC(C)c1ccc(OCC(=O)N2CCCN(C)CC2)cc1
inhibition (at 10 µM unless noted): 3.6% (inactive)

C=CCN1C(=O)NC(=O)/C(=C/c2ccc(OCC(=O)Nc3ccc(C)cc3)cc2)C1=O
inhibition (at 10 µM unless noted): 25% (inactive)

CCN1CCN(c2nc3c(c(=O)[nH]2)CCC3)CC1
inhibition (at 10 µM unless noted): 25.1% (inactive)

CN(C)/C=C(\C=[N+](C)C)c1[nH]ncc1[N+](=O)[O-]
inhibition (at 10 µM unless noted): 35.3% (active)

CCN(CC)C(=O)c1ccc(NC(=O)c2sccc2-c2ccccc2)cc1
inhibition (at 10 µM unless noted): 1% (inactive)

O=C(N/N=C/c1c(O)n(C2CC2)c(=S)[nH]c1=O)c1ccccc1Cl
inhibition (at 10 µM unless noted): 3.2% (inactive)

Clc1ccc2nc3c(c(-c4ccccc4)c2c1)CNCC3
inhibition (at 10 µM): 45% (active)
inhibition (triplicate retest, at 20 µM): 66.3%

COc1ccc2[nH]c3c(c2c1)CCN[C@H]3C
inhibition (at 10 µM unless noted): 14.7% (inactive)

COc1ccc(N=Cc2c(O)n(C)c(=O)[nH]c2=O)cc1
inhibition (at 10 µM unless noted): 12.7% (inactive)

CN(c1ccccc1)c1ccc([N+](=O)[O-])c2nonc12
inhibition (at 10 µM unless noted): -7.2% (inactive)

Cc1nc2ccccc2c(=O)n1-c1ccc(Cl)cc1Cl
inhibition (at 10 µM unless noted): 11.2% (inactive)
